Data reported in PubChem BioAssay (EPA / NIEHS).
Active and inactive are the calls of the source. Rule for the calls: active = hit-call score of the fitted dose curve at least 0.9, where 1 is the maximum; inactive = score below 0.9.

Assays:
Details in all cases: mRNA level, 48 h; actives raise or lower the signal
[1] = read-out: Ezrin (EZR), EZR (gene 7430); experiment: LTEA_HepaRG_EZR: Life Technologies and Expression Analysis (LTEA) Assay for Ezrin (EZR) using HepaRG (AID 2283491)
In short: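 Read-out is EZR transcript level by qRT-PCR, normalized to three housekeeping genes and fitted bidirectionally against the DMSO control. Human HepaRG cells received test chemicals for 48 h at eight half-log concentrations up to 100 uM in 0.5% DMSO.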

[2] = read-out: Cytochrome P450 3A7 (Homo sapiens) (UniProt P24462); experiment: LTEA_HepaRG_CYP3A7: Life Technologies and Expression Analysis (LTEA) Assay for CYP3A7 using HepaRG (AID 2283492)
In short: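 Differentiated HepaRG cells in serum-free induction medium exposed 48 h in duplicate to 8-point half-log series from 100 uM top in 0.5% DMSO. CYP3A7 mRNA by qRT-PCR, normalized to ACTB/GAPDH/POLR2A, bidirectional fit versus DMSO.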

CYP3A5 (gene 1577) = experiment: LTEA_HepaRG_CYP3A5: Life Technologies and Expression Analysis (LTEA) Assay for CYP3A5 using HepaRG (AID 2283493)
In short: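 HepaRG plated 48 h, switched to serum-free induction medium, chemicals added 48 h (max 100 uM, half-log, 0.5% DMSO). RNA isolated; CYP3A5 by TaqMan qRT-PCR. Gain/loss vs DMSO.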

[3] = read-out: Fatty Acid-Binding Protein 1 (FABP1), FABP1 (gene 2168); experiment: LTEA_HepaRG_FABP1: Life Technologies and Expression Analysis (LTEA) Assay for Fatty Acid-Binding Protein 1 (FABP1) using HepaRG (AID 2283494)
In short: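 Differentiated human HepaRG cells exposed 48 h in serum-free induction medium to eight half-log concentrations up to 100 uM (0.5% DMSO), duplicate. FABP1 mRNA by qRT-PCR, normalised to ACTB, GAPDH, POLR2A; bidirectional fitting against DMSO.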

[4] = read-out: Cytochrome P450 4A22 (Homo sapiens) (UniProt Q5TCH4); experiment: LTEA_HepaRG_CYP4A22: Life Technologies and Expression Analysis (LTEA) Assay for Cytochrome P450 4A22 (CYP4A22) using HepaRG (AID 2283495)
In short: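 Differentiated HepaRG cells in serum-free induction medium exposed 48 h in duplicate to eight half-log concentrations up to 100 uM in 0.5% DMSO. CYP4A22 mRNA quantified by TaqMan qRT-PCR, normalized to ACTB, GAPDH and POLR2A; bidirectional fit versus DMSO.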

[5] = read-out: Cytochrome P450 7A1 (Homo sapiens) (UniProt P22680); experiment: LTEA_HepaRG_CYP7A1: Life Technologies and Expression Analysis (LTEA) Assay for Cytochrome P450 7A1 (CYP7A1) using HepaRG (AID 2283496)
In short: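 HepaRG cells plated 48 h, then switched to serum-free induction medium and exposed in duplicate for 48 h to 8-point half-log series from 100 uM in 0.5% DMSO. CYP7A1 mRNA by qRT-PCR (TaqMan), normalized to ACTB/GAPDH/POLR2A; bidirectional fit versus DMSO.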

[6] = read-out: Glutathione S-Transferase (GSTA2), GSTA2 (gene 2939); experiment: LTEA_HepaRG_GSTA2: Life Technologies and Expression Analysis (LTEA) Assay for Glutathione S-Transferase (GSTA2) using HepaRG (AID 2283497)
In short: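 Differentiated human HepaRG cells were exposed in duplicate for 48 h in serum-free induction medium, 8 points from 100 uM top in half-log steps, 0.5% DMSO. GSTA2 mRNA was measured by TaqMan qRT-PCR, normalized to ACTB, GAPDH and POLR2A; bidirectional fit versus DMSO.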

[7] = read-out: growth arrest and DNA damage 45 (GADD45G), GADD45G (gene 10912); experiment: LTEA_HepaRG_GADD45G: Life Technologies and Expression Analysis (LTEA) Assay for growth arrest and DNA damage 45 (GADD45G) using HepaRG (AID 2283499)
In short: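 Differentiated human HepaRG cells, 48 h post-plating, exposed 48 h in serum-free induction medium to 8 half-log concentrations (top 100 uM, 0.5% DMSO) in duplicate. GADD45G mRNA measured by Fluidigm TaqMan qRT-PCR, normalized to ACTB, GAPDH, POLR2A; bidirectional fit versus DMSO.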

[8] = read-out: Glutamate-cysteine ligase regulatory (GCLM), GCLM (gene 2730); experiment: LTEA_HepaRG_GCLM: Life Technologies and Expression Analysis (LTEA) Assay for Glutamate-cysteine ligase regulatory (GCLM) using HepaRG (AID 2283500)
In short: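 Cells were plated, cultured 48 h, switched to serum-free induction medium, then dosed in duplicate for 48 h at eight half-log concentrations up to 100 uM. RNA was then profiled by qRT-PCR; gain or loss versus DMSO was fitted.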

[9] = read-out: Glutathione S-transferase M3 (GSTM3), GSTM3 (gene 2947); experiment: LTEA_HepaRG_GSTM3: Life Technologies and Expression Analysis (LTEA) Assay for Glutathione S-transferase M3 (GSTM3) using HepaRG (AID 2283501)
In short: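 Differentiated human HepaRG cells were exposed in duplicate for 48 h in serum-free induction medium, 8 points from 100 uM top in half-log steps, 0.5% DMSO. GSTM3 mRNA was measured by TaqMan qRT-PCR, normalized to ACTB, GAPDH and POLR2A; bidirectional fit versus DMSO.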

[10] = read-out: Hypoxia-inducible factor 1-alpha (Homo sapiens) (UniProt Q16665); experiment: LTEA_HepaRG_HIF1A: Life Technologies and Expression Analysis (LTEA) Assay for Hypoxia-inducible factor 1 (HIF1A) Trancription factor using HepaRG (AID 2283503)
In short: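 Differentiated HepaRG cells in serum-free induction medium exposed 48 h, in duplicate, to 8-point half-log series from 100 uM in 0.5% DMSO. HIF1A mRNA measured by TaqMan qRT-PCR, normalized to ACTB/GAPDH/POLR2A, fitted bidirectionally versus DMSO.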

[11] = read-out: 3-Hydroxy-3-Methylglutaryl-CoA Synthase 2 (HMGCS2), HMGCS2 (gene 3158); experiment: LTEA_HepaRG_HMGCS2: Life Technologies and Expression Analysis (LTEA) Assay for 3-Hydroxy-3-Methylglutaryl-CoA Synthase 2 (HMGCS2) using HepaRG (AID 2283504)
In short: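 Human HepaRG cells in serum-free induction medium were exposed in duplicate for 48 h to 8-point half-log series from 100 uM top in 0.5% DMSO. HMGCS2 mRNA measured by TaqMan qRT-PCR, normalised to ACTB, GAPDH, POLR2A; bidirectional fit versus DMSO.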

HGF (gene 3082) = experiment: LTEA_HepaRG_HGF: Life Technologies and Expression Analysis (LTEA) Assay for Hepatocyte Growth Facto (HGF) using HepaRG (AID 2283505)
In short: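 Differentiated HepaRG cells in serum-free induction medium exposed 48 h in duplicate, 8 half-log concentrations from 100 uM in 0.5% DMSO. HGF mRNA by qRT-PCR, normalised to ACTB, GAPDH, POLR2A; bidirectional fitting.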

[12] = read-out: Insulin Like Growth Factor 1 (IGF1), IGF1 (gene 3479); experiment: LTEA_HepaRG_IGF1: Life Technologies and Expression Analysis (LTEA) Assay for Insulin Like Growth Factor 1 (IGF1) using HepaRG (AID 2283506)
In short: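 HepaRG, plated 48 h, then switched to serum-free induction media; test chemical 8-pt half-log from 100 uM (0.5% DMSO), duplicate, 48 h. Lysis in RLT, TaqMan qRT-PCR, norm. ACTB/GAPDH/POLR2A. Bidirectional fit vs DMSO.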

[13] = read-out: Intercellular Adhesion Molecule 1 (ICAM1), ICAM1 (gene 3383); experiment: LTEA_HepaRG_ICAM1: Life Technologies and Expression Analysis (LTEA) Assay for Intercellular Adhesion Molecule 1 (ICAM1) using HepaRG (AID 2283507)
In short: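 Differentiated human HepaRG cells in serum-free induction medium exposed 48 h in duplicate to 8 half-log concentrations (top 100 uM, 0.5% DMSO). ICAM1 mRNA quantified by TaqMan qRT-PCR, normalized to ACTB, GAPDH and POLR2A; bidirectional fitting versus DMSO.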

[14] = read-out: Insulin-like growth factor-binding protein 1 (IGFBP1), IGFBP1 (gene 3484); experiment: LTEA_HepaRG_IGFBP1: Life Technologies and Expression Analysis (LTEA) Assay for Insulin-like growth factor-binding protein 1 (IGFBP1) using HepaRG (AID 2283508)
In short: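 HepaRG cells, plated 48 h then switched to serum-free induction medium, exposed in duplicate for 48 h to 8-point half-log series from 100 uM in 0.5% DMSO. mRNA measured by qRT-PCR, normalized to ACTB/GAPDH/POLR2A; bidirectional fit versus DMSO.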

[15] = read-out: Interleukin 6 (IL6), IL6 (gene 3569); experiment: LTEA_HepaRG_IL6: Life Technologies and Expression Analysis (LTEA) Assay for Interleukin 6 (IL6) using HepaRG (AID 2283509)
In short: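 HepaRG cells exposed in duplicate for 48 h to eight half-log concentrations, top 100 uM, in 0.5% DMSO serum-free induction medium. mRNA measured by qRT-PCR, normalized to ACTB, GAPDH and POLR2A. Bidirectional fit versus DMSO.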

[16] = read-out: Interleukin 6 Receptor (IL6R), IL6R (gene 3570); experiment: LTEA_HepaRG_IL6R: Life Technologies and Expression Analysis (LTEA) Assay for Interleukin 6 Receptor (IL6R) using HepaRG (AID 2283510);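 for AC50: TaqMan qRT-PCR signal normalized to ACTB GAPDH and POLR2A housekeeping genes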
In short: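 Readout is IL6R transcript level by TaqMan qRT-PCR, normalized to three housekeeping genes and fitted bidirectionally against 0.5% DMSO controls. Human HepaRG cells received chemicals for 48 h in serum-free induction medium, highest concentration 100 uM.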

[17] = read-out: Glutamate-cysteine ligase catalytic (GCLC), GCLC (gene 2729); experiment: LTEA_HepaRG_GCLC: Life Technologies and Expression Analysis (LTEA) Assay for Glutamate-cysteine ligase catalytic (GCLC) using HepaRG (AID 2283498)
In short: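 Differentiated HepaRG cells exposed 48 h in serum-free induction medium, eight-point half-log series topping at 100 uM in 0.5% DMSO, duplicates. GCLC mRNA by qRT-PCR normalized to ACTB, GAPDH and POLR2A, fitted bidirectionally versus DMSO.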

[18] = read-out: Heat shock 70 kDa protein 1 (HSPA1A), gene 3303; experiment: LTEA_HepaRG_HSPA1A: Life Technologies and Expression Analysis (LTEA) Assay for Heat shock 70 kDa protein 1 (HSPA1A) using HepaRG (AID 2283502)
In short: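 Readout is HSPA1A transcript level by microfluidic qRT-PCR, normalized to three housekeeping genes and analysed for gain or loss of signal relative to 0.5% DMSO. Human HepaRG cultures received test chemicals for 48 h at up to 100 uM.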

Measured: AC50

Sequence of Cytochrome P450 3A7 (Homo sapiens) (P24462 whole entry, looked up): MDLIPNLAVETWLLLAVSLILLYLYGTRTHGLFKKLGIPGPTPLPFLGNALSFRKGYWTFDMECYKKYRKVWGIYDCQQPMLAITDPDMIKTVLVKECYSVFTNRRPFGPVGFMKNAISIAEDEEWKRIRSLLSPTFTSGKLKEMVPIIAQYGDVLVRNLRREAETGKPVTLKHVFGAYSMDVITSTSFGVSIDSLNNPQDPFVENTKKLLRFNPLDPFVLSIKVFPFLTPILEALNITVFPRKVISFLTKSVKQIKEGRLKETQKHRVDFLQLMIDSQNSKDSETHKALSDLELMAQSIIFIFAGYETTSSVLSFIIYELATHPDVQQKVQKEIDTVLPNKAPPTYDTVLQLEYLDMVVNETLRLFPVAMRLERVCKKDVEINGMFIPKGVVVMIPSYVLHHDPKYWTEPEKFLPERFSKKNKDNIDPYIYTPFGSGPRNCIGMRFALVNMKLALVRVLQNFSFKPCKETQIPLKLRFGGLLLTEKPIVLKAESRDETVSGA
Sequence of Hypoxia-inducible factor 1-alpha (Homo sapiens) (Q16665 whole entry, looked up): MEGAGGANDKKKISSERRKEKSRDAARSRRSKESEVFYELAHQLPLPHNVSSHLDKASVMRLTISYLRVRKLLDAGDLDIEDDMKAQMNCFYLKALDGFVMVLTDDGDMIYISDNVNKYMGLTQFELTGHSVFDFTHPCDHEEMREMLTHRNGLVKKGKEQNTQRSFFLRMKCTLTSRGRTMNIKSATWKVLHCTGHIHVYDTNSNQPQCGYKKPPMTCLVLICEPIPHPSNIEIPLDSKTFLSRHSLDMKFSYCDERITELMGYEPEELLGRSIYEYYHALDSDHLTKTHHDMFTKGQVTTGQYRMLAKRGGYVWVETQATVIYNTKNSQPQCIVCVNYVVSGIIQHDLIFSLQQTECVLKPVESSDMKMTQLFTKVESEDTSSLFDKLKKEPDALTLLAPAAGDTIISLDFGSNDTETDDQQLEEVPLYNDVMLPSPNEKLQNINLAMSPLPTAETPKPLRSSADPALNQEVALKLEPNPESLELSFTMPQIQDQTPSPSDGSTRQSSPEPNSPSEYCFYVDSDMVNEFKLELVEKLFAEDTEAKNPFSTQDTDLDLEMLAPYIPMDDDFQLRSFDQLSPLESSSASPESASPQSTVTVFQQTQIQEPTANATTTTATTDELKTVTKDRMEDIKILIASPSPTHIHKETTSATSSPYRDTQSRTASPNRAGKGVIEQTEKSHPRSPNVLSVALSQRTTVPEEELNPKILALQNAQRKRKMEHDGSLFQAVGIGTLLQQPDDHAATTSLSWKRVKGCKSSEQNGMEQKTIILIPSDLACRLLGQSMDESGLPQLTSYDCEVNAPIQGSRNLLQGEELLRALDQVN

COC(=O)c1c(Cl)c(Cl)c(C(=O)OC)c(Cl)c1Cl
not listed: [17] | [18]
inactive: all other assays above

O=C(O)CC(O)C(=O)O (centres undefined)
not listed: [8] | [17] | [18]
inactive: all other assays above

O=c1n(CC2CO2)c(=O)n(CC2CO2)c(=O)n1CC1CO1 (centres undefined)
active: [15] 50 µM
not listed: [3] | [18]
inactive: all other assays above

CC(C)=CCCC(C)=CC=O
not listed: [3]
inactive: all other assays above

O=P(OC(CCl)CCl)(OC(CCl)CCl)OC(CCl)CCl
inactive: CYP3A5 (gene 1577) | [9] | [10] | HGF (gene 3082) | [16]
active: [1] 89.1 µM | [2] 9.92 µM | [3] 72.9 µM | [4] 79 µM | [5] 76.9 µM | [6] 75.6 µM | [7] 94.3 µM | [8] 83.9 µM | [11] 72.8 µM | [12] 50 µM | [13] 84.1 µM | [14] 62.7 µM

COc1ccc(-n2nc(C(F)F)cc2-c2ccc(S(C)=O)cc2)cc1 (centres undefined)
active: [2] 19.3 µM | [4] 15.6 µM | [18] 43.5 µM
not listed: [3]
inactive: all other assays above

COCCOc1cc2cc(C(=O)NC3CCN(C(C)C)CC3)n(CC(=O)Nc3ccc(Cl)cn3)c2cn1
inactive: [1] | HGF (gene 3082) | [13]
active: [2] 72 µM | CYP3A5 (gene 1577) 15.9 µM | [3] 34.9 µM | [4] 76.7 µM | [5] 41.2 µM | [6] 45 µM | [7] 45 µM | [9] 45 µM | [10] 72.9 µM | [11] 47.2 µM | [12] 13.8 µM | [14] 45 µM | [16] 10.6 µM
